Sampled rows, rich in hits. Any-hit rate of the full collection: about 0.85%.
BLM helicase inh = Bloom syndrome helicase (human) inhibition | P54132 | recombinant BLM DNA unwinding, fluorescence dequenching | AID 2528 | actives 0.2% (n = 350,000) | Potency, µM (top dose mostly 56.1 µM), without a hit: at the top dose activity change, negative = inhibition, usual class: inhibitors;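 note: plate controls were vehicle for no effect and no enzyme for full effect; nearly all actives have a fitted effect of over 35% in size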
GLS inh = glutaminase GLS (human) inhibition. GLS enzymatic activity, qHTS titration. O94925. Potency, µM (highest dose often 45.5 µM), without a hit: top-dose activity change, negative = inhibition, hits mostly inhibitors. AID 624170. actives 0.21% (n = 410,000)
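Glutamate formation by hKGA was monitored fluorometrically using coupled glutamate oxidase, HRP and Amplex Red. Substrate was added as 1 mM L-glutamine solution; incubation was 30 min at RT after an initial read.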
APE1 inh = blocks human APE1 abasic DNA cleavage; P27695; recombinant APE1, TAMRA/BHQ-2 abasic DNA cleavage fluorescence; Potency, µM (doses to about 65.8 µM), without a hit: top-dose activity change, negative = inhibition, usual class: inhibitors; actives 0.35% (n = 350,000); AID 2517;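 note: plate controls were vehicle for no effect and reference inhibitor for full effect; nearly all actives have a fitted effect of over 55% in size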
Target sequence (P27695 whole entry, looked up): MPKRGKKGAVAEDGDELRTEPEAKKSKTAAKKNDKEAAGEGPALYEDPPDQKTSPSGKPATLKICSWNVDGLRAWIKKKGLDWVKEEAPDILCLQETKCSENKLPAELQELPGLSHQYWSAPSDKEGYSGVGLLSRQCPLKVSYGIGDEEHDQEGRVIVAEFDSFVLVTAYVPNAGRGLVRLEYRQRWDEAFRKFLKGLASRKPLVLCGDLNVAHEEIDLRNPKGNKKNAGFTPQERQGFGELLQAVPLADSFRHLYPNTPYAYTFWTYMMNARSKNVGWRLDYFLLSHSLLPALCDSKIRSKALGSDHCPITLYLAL
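Step 1: APE1 (0.75 nM) with compound, 15 min RT. Step 2: add 50 nM fluorophore/quencher THF duplex. Step 3: three fluorescence reads 60 s apart (525/598 nm); read 3 minus read 1 = reaction progress.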
Tb PGK inh = T. brucei PGK inhibition; PGK/GAPDH coupled, Kinase-Glo luminescence, 60 min; Potency, µM (highest dose often 57.5 µM), for the others: at the highest dose activity change, negative = inhibition, usual class: inhibitors; AID 602233; actives 0.043% (n = 380,000); note: nearly all actives have a fitted effect of over 60% in size
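Recombinant glycosomal PGK reaction used 1,3-bisphosphoglycerate generated in-well by GAPDH (100nM final) in 100mM TEA pH 7.6, 5mM MgCl2, 0.01% Tween-20. After 60 minutes at room temperature, ATP was read by Kinase-Glo Plus luminescence end-point.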
RECQ1 inh = RECQ1 (human) helicase inhibition. P46063. actives 0.54% (n = 240,000). Potency, µM (titrated, usually from 57.3 µM), for the others: at the top dose activity, negative = inhibition, most hits filed as inhibitors. RECQ1 DNA unwinding, red fluorescence kinetic read. AID 2549;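 note: plate controls were vehicle for no effect and no enzyme for full effect; nearly all actives have a fitted effect of over 30% in size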
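50 nM RECQ1T1 preincubated 15 min with compound in Tris pH 8.0 buffer with MgCl2, DTT, Tween-20 and 2.5 ug/ml poly(dI-dC); started with 200 nM TAMRA/BHQ-2 forked duplex and 2 mM ATP. Unwinding read as fluorescence (525/598 nm), two reads 2 h apart.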
TDP1 block = blocks human tyrosyl-DNA phosphodiesterase 1; Q9NUW8; recombinant TDP1, AlphaScreen DNA substrate cleavage; Potency, µM (titrated, usually from 130 µM), for inactives: at the highest dose activity change, negative = inhibition, hits mostly inhibitors; actives 0.28% (n = 350,000); note: nearly all actives have a fitted effect of over 40% in size
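Recombinant E. coli-expressed Tdp1 (1 nM) preincubated with compound 15 min at RT, then 5'-biotin/3'-phosphotyrosine-FITC DNA substrate (15 nM) added for 5 min. AlphaScreen beads (10 ug/ml) added, 10 min RT; tyrosine-FITC cleavage read as signal loss.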
* hit, by the source's call; i = inactive; ? = inconclusive; nt = not tested or not shown; [ ] = remark or other dose. Calls come from the whole dose curve; as a rule, active = well fitted curve in the direction sought with a large enough effect; inconclusive = small, poorly fitted or top-dose-only effect, or another doubt; inactive = no such curve, though single readings can be large; an effect the other way counts as inactive or inconclusive. Unless noted, % is set by controls: 0 for no effect and ±100 for the full control effect; potency is the fitted concentration of half-maximal effect.

SMILES	BLM helicase inh	GLS inh	APE1 inh	Tb PGK inh	RECQ1 inh	TDP1 block
CC(C)C1=CC2=CC[C@@H]3[C@](C)(CCC[C@@]3(C)C(=O)O)[C@H]2CC1	3.6%	14.1µM*	nt	nt	nt	4.3%
CC(C)C(O)(C(=O)NNc1ccccc1)C(C)C	-6.5%	12.6µM*	2.9%	4.3%	-2.9%	nt
Cc1cc(C(F)(F)F)nn1CC(=O)NNC(=S)Nc1ccc(Cl)cc1	0.4%	9.4%	-5.1%	-7.7%	-2.3%	11.8%
CO[C@H]1OC2O[C@@]3(C)CC[C@H]4[C@H](C)CC[C@@H]([C@H]1C)[C@@]24OO3 (some centres not stated)	-4.9%	-7.5%	nt	nt	nt	4.3%
C=CCn1c(=O)[nH]c2cc(C(=O)N3CCN(c4cccc(Cl)c4)CC3)ccc2c1=O	-11.7%	1.6%	-8.8%	-2.1%	-5.9%	4.9%
Cc1c(Cc2ccccc2)c(=O)oc2cc(O)ccc12	-8.0%	13.0%	-0.3%	0.2%	-0.3%	1.2%
Cc1noc(NS(=O)(=O)c2ccc(NC(=O)c3ccc(N4C(=O)c5ccccc5C4=O)cc3)cc2)c1C	-15.0%	0.0%	?	?	-6.1%	50.1µM*
O=C(Nc1cccc(C(F)(F)F)c1)Nc1cc(Cl)ccc1C(=O)O	-3.2%	nt	-2.5%	nt	-12.4%	8.9%
CN(C)C1CCc2[nH]c3ccc(NC(=O)c4ccc(F)cc4)cc3c2C1 (configuration not stated)	-0.3%	nt	-5.7%	nt	-3.4%	13.4%
COc1ccc(C2Nc3ccccc3C(=O)N2CC(C)(C)C)cc1COc1ccc(NC(C)=O)cc1 (configuration not stated)	nt	nt	nt	nt	nt	3.8%
COc1ccc(N(CC(=O)NCCSCc2ccco2)S(=O)(=O)c2ccccc2)cc1	-10.2%	1.4%	1.2%	-9.1%	-5.3%	0.0%
CCOC(=O)C1CCN(C(=O)Nc2ccc3c(c2)nc(C)n3C)CC1	2.2%	7.5%	-4.8%	-3.0%	4.5%	4.5%
Cn1c(NCCO)nc2c1c(=O)n(Cc1ccccc1Cl)c(=O)n2C	3.1%	5.01µM*	nt	-8.2%	nt	3.2%
CC(C)(C)n1ncc2c(=O)n(Cc3c(Cl)cccc3Cl)cnc21	nt	nt	-1.0%	nt	nt	nt
Oc1ccc(/C=N/Nc2ccnc3cc(Cl)ccc23)cc1O	28.2µM*	8.0%	?	i	-21.0%	8.8%
COc1cc(/C=N/NC(=O)c2cccc(S(=O)(=O)N3CCCC3)c2)ccc1O	nt	?	15.3%	-5.9%	nt	4.6%
OC[C@@H]1O[C@H](OC2[C@@H](O)[C@@H](O)[C@@H](O)O[C@@H]2CO)[C@H](O)[C@@H](O)[C@@H]1OC1O[C@H](CO)[C@@H](O)[C@H](O)[C@@H]1O (some centres not stated)	6.1%	nt	5.5%	nt	13.2%	9.5%
CC1(C)CC(=O)C(N=Nc2cc(C(F)(F)F)ccc2Cl)=C(O)C1	-2.0%	0.6%	1.4%	4.3%	0.9%	6.0%
Cc1cnc(CNc2ncncc2-c2ccccc2C(F)(F)F)cn1	4.2%	nt	-0.2%	nt	5.7%	39.8µM*
O=C1C2C3C=CC(C3)C2C(=O)N1CNc1ccc(O)cc1 (configuration not stated)	25.1µM*	nt	?	nt	?	-4.2%
O=CC(O)C1OC(=O)C(O)C1O (configuration not stated)	nt	11.2µM*	nt	6.31µM*	nt	nt
N#Cc1c(-c2ccc(OCCOCCOCCN)cc2)no[n+]1[O-]	nt	nt	-3.6%	nt	nt	nt
Cn1sc(=O)n(Cc2ccccc2)c1=O	0.4%	nt	-3.0%	nt	-5.9%	12.1%
COc1ccc(/C=N/Nc2nc(-c3cccnc3)nc3ccccc23)cc1OC	3.1%	22.1%	-5.7%	-6.5%	20µM*	7.1%
NC(CCCCCP(=O)(c1ccccc1)c1ccccc1)C(=O)O (configuration not stated)	-7.6%	?	14.1µM*	-8.1%	-14.0%	nt
O=C(N/N=C/c1cc([N+](=O)[O-])ccc1O)c1cccc(NC(=O)c2cccc(Cl)c2)c1	-5.2%	-4.1%	-4.8%	-6.6%	nt	56.2µM*
CN1CCN(C(=O)c2ccc3c(=O)n(Cc4ccco4)c(=S)[nH]c3c2)CC1	1.0%	-24.7%	0.7%	-2.4%	i	3.5%
Cc1cc(N)c2ccccc2n1	-8.5%	-3.8%	24.1%	-4.3%	-12.4%	-2.5%

Assay outcomes as filed in PubChem.
